Measurements from the supplement of paper PMC8728848.
Shown is part of a subset that was picked to be rich in the strongest signals.

Experiments:
Assay in all cases: glycan array binding signal (z-score within array); higher = stronger binding
Conditions in all cases: glycan notation: IUPAC condensed, linker removed
[1] = molecular target: Fuc(a1-2)Gal(b1-3)GalNAc(b1-3)Gal(a1-4)Gal(b1-4)Glc
Outline: (§1)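 Arrays were curated from the Consortium for Functional Glycomics database, 3228 in total, and kept only where the protein sequence was available. Binding is expressed as a within-array Z-score. This score was averaged across arrays of the same protein sequence at different concentrations or buffers and across linkers, and negative values can be read as non-binding.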

[2] = molecular target: Fuc(a1-2)Gal(b1-3)GlcNAc(b1-3)[Gal(b1-4)GlcNAc(b1-6)]Gal(b1-4)Glc
Outline: as §1

[3] = molecular target: Fuc(a1-2)Gal(b1-3)[Fuc(a1-4)]GlcNAc(b1-3)[Fuc(a1-3)[Gal(b1-4)]GlcNAc(b1-6)]Gal(b1-4)Glc
Outline: as §1

[4] = molecular target: Fuc(a1-2)[Gal(a1-3)]Gal(b1-3)GlcNAc(b1-2)Man(a1-3)[Fuc(a1-2)[Gal(a1-3)]Gal(b1-3)GlcNAc(b1-2)Man(a1-6)]Man(b1-4)GlcNAc(b1-4)[Fuc(a1-6)]GlcNAc
Outline: as §1

[5] = molecular target: Fuc(a1-2)[Gal(a1-3)]Gal(b1-4)GlcNAc(b1-2)Man(a1-3)[Fuc(a1-2)[Gal(a1-3)]Gal(b1-4)GlcNAc(b1-2)Man(a1-6)]Man(b1-4)GlcNAc(b1-4)GlcNAc
Outline: as §1

[6] = molecular target: Fuc(a1-2)[GalNAc(a1-3)]Gal(b1-3)GlcNAc(b1-2)Man(a1-3)[Fuc(a1-2)[GalNAc(a1-3)]Gal(b1-3)GlcNAc(b1-2)Man(a1-6)]Man(b1-4)GlcNAc(b1-4)[Fuc(a1-6)]GlcNAc
Outline: as §1

[7] = molecular target: Fuc(a1-2)[GalNAc(a1-3)]Gal(b1-4)Glc
Outline: as §1

[8] = molecular target: Fuc(a1-2)[GalNAc(a1-3)]Gal(b1-4)GlcNAc(b1-3)[Fuc(a1-2)[GalNAc(a1-3)]Gal(b1-4)GlcNAc(b1-6)]GalNAc
Outline: as §1

[9] = molecular target: Fuc(a1-2)[GalNAc(a1-3)]Gal(b1-4)[Fuc(a1-3)]GlcNAc
Outline: as §1

Fuc(a1-3)GlcNAc = molecular target: Fuc(a1-3)GlcNAc
Outline: as §1

[10] = molecular target: Fuc(a1-3)[GalNAc(b1-4)]GlcNAc
Outline: as §1

Fuc(a1-4)GlcNAc = molecular target: Fuc(a1-4)GlcNAc
Outline: as §1

[11] = molecular target: Gal(a1-3)Gal(b1-3)[Fuc(a1-4)]GlcNAc(b1-2)Man(a1-3)[Gal(a1-3)Gal(b1-3)[Fuc(a1-4)]GlcNAc(b1-2)Man(a1-6)]Man(b1-4)GlcNAc(b1-4)GlcNAc
Outline: as §1

[12] = molecular target: Gal(b1-3)[Fuc(a1-4)]GlcNAc(b1-2)Man(a1-3)[Gal(b1-3)[Fuc(a1-4)]GlcNAc(b1-2)Man(a1-6)]Man(b1-4)GlcNAc(b1-4)[Fuc(a1-6)]GlcNAc
Outline: as §1

[13] = molecular target: Gal(b1-4)GlcNAc(b1-2)[Gal(b1-4)GlcNAc(b1-4)]Man(a1-3)[Gal(b1-4)GlcNAc(b1-2)[Gal(b1-4)GlcNAc(b1-6)]Man(a1-6)]Man(b1-4)GlcNAc(b1-4)GlcNAc
Outline: as §1

[14] = molecular target: Gal(b1-4)GlcNAc(b1-2)[Gal(b1-4)GlcNAc(b1-4)]Man(a1-3)[GlcNAc(b1-4)][Gal(b1-4)GlcNAc(b1-2)Man(a1-6)]Man(b1-4)GlcNAc(b1-4)GlcNAc
Outline: as §1

[15] = molecular target: Gal(b1-4)GlcNAc(b1-3)Gal(b1-3)GalNAc
Outline: as §1

[16] = molecular target: Gal(b1-4)GlcNAc(b1-6)[Gal(b1-3)]GalNAc
Outline: as §1

[17] = molecular target: Gal(b1-4)GlcNAc(b1-6)[Gal(b1-4)GlcNAc(b1-3)]GalNAc
Outline: as §1

Gal3S(b1-3)GalNAc = molecular target: Gal3S(b1-3)GalNAc
Outline: as §1

Gal6S(b1-4)Glc6S = molecular target: Gal6S(b1-4)Glc6S
Outline: as §1

[18] = molecular target: GalNAc3S(b1-4)[Fuc(a1-3)]GlcNAc
Outline: as §1

Glc(a1-4)Glc = molecular target: Glc(a1-4)Glc
Outline: as §1

[19] = molecular target: GlcNAc(a1-4)Gal(b1-4)GlcNAc(b1-3)Gal(b1-4)GlcNAc
Outline: as §1

[20] = molecular target: GlcNAc(b1-3)Gal(b1-4)GlcNAc(b1-2)Man(a1-3)[GlcNAc(b1-3)Gal(b1-4)GlcNAc(b1-2)Man(a1-6)]Man(b1-4)GlcNAc(b1-4)GlcNAc
Outline: as §1

[21] = molecular target: GlcNAc(b1-3)Gal(b1-4)GlcNAc(b1-3)GalNAc
Outline: as §1

[22] = molecular target: GlcNAc(b1-3)Gal(b1-4)GlcNAc(b1-3)[GlcNAc(b1-3)Gal(b1-4)GlcNAc(b1-3)]GalNAc
Outline: as §1

[23] = molecular target: GlcNAc(b1-3)Gal(b1-4)GlcNAc(b1-6)[Gal(b1-3)]GalNAc
Outline: as §1

[24] = molecular target: GlcNAc(b1-6)Gal(b1-4)GlcNAc
Outline: as §1

[25] = molecular target: Man(a1-2)Man(a1-3)[Man(a1-2)Man(a1-6)]Man(a1-6)[Man(a1-2)Man(a1-2)Man(a1-3)]Man(b1-4)GlcNAc(b1-4)GlcNAc
Outline: as §1

[26] = molecular target: Man(a1-2)Man(a1-3)[Man(a1-6)]Man(a1-6)[Man(a1-2)Man(a1-3)]Man(b1-4)GlcNAc(b1-4)GlcNAc
Outline: as §1

[27] = molecular target: Man(a1-2)Man(a1-6)[Man(a1-3)]Man(a1-6)[Man(a1-2)Man(a1-2)Man(a1-3)]Man(b1-4)GlcNAc(b1-4)GlcNAc
Outline: as §1

[28] = molecular target: Man(a1-3)[Man(a1-6)]Man(a1-6)[Man(a1-2)Man(a1-3)]Man(b1-4)GlcNAc(b1-4)GlcNAc
Outline: as §1

[29] = molecular target: Man(a1-3)[Man(a1-6)]Man(a1-6)[Man(a1-3)]Man
Outline: as §1

[30] = molecular target: Man(a1-3)[Man(a1-6)]Man(a1-6)[Man(a1-3)]Man(b1-4)GlcNAc(b1-4)GlcNAc
Outline: as §1

[31] = molecular target: Neu5Ac(a2-3)Gal(b1-3)[Fuc(a1-4)]GlcNAc
Outline: as §1

[32] = molecular target: Neu5Ac(a2-3)Gal(b1-4)[Fuc(a1-3)]GlcNAc(b1-3)Gal
Outline: as §1

[33] = molecular target: Neu5Ac(a2-6)Gal(b1-4)GlcNAc(b1-2)Man(a1-3)[GlcNAc(b1-2)Man(a1-6)]Man(b1-4)GlcNAc(b1-4)GlcNAc
Outline: as §1

[34] = molecular target: Neu5Ac(a2-6)Gal(b1-4)GlcNAc(b1-3)Gal(b1-4)GlcNAc(b1-6)[Gal(b1-3)]GalNAc
Outline: as §1

[35] = molecular target: Neu5Ac(a2-6)Gal(b1-4)GlcNAc(b1-6)[Gal(b1-3)]GalNAc
Outline: as §1

Neu5Gc(a2-6)GalNAc = molecular target: Neu5Gc(a2-6)GalNAc
Outline: as §1

B1: PFL (Pseudomonas fluorescens) (protein)
chain: MSKYAVANQWGGSSAPWHPGGTWVLGARDNQNVVAIEIKSGDGGKSFTGTMTYAGEGPIGFKAQRTGQNQYNVENQWGGNDAPWHPGGKWVIGGRDNQNVIALSVTSSDGGKNLSGTNTYANEGPIGFRGQIE
Which “glycan array binding signal (z-score)” value [1] does the source give for B1 here?
The value was -0.111.

What about the “glycan array binding signal (z-score)” value [2] of the same binder?
The value was -0.11.

What about the “glycan array binding signal (z-score)” value [3] of the same binder?
Its value is -0.113.

And the “glycan array binding signal (z-score)” value [4]?
The value was 0.415.

What about the “glycan array binding signal (z-score)” value [5] of the same binder?
The value was -0.073.

And the “glycan array binding signal (z-score)” value [6]?
Its value is 0.249.

What about the “glycan array binding signal (z-score)” value [7] of the same binder?
The value was -0.112.

And the “glycan array binding signal (z-score)” value [8]?
The value was -0.103.

What about the “glycan array binding signal (z-score)” value [9] of the same binder?
Its value is -0.111.

And the “glycan array binding signal (z-score)” value (Fuc(a1-3)GlcNAc)?
The value was -0.12.

And the “glycan array binding signal (z-score)” value [10]?
The value was -0.105.

And the “glycan array binding signal (z-score)” value (Fuc(a1-4)GlcNAc)?
Its value is -0.116.

What about the “glycan array binding signal (z-score)” value [11] of the same binder?
Its value is 0.499.

What about the “glycan array binding signal (z-score)” value [12] of the same binder?
Its value is 0.665.

And the “glycan array binding signal (z-score)” value [13]?
The value was 0.988.

What about the “glycan array binding signal (z-score)” value [14] of the same binder?
Its value is -0.117.

And the “glycan array binding signal (z-score)” value [15]?
Its value is -0.116.

And the “glycan array binding signal (z-score)” value [16]?
Its value is -0.113.

What about the “glycan array binding signal (z-score)” value [17] of the same binder?
Its value is -0.108.

And the “glycan array binding signal (z-score)” value (Gal3S(b1-3)GalNAc)?
The value was -0.116.

What about the “glycan array binding signal (z-score)” value (Gal6S(b1-4)Glc6S) of the same binder?
Its value is -0.107.

And the “glycan array binding signal (z-score)” value [18]?
The value was -0.116.

What about the “glycan array binding signal (z-score)” value (Glc(a1-4)Glc) of the same binder?
Its value is -0.116.

What about the “glycan array binding signal (z-score)” value [19] of the same binder?
The value was -0.117.

What about the “glycan array binding signal (z-score)” value [20] of the same binder?
Its value is -0.111.

What about the “glycan array binding signal (z-score)” value [21] of the same binder?
Its value is -0.112.

What about the “glycan array binding signal (z-score)” value [22] of the same binder?
The value was -0.11.

And the “glycan array binding signal (z-score)” value [23]?
The value was -0.115.

And the “glycan array binding signal (z-score)” value [24]?
Its value is -0.117.

What about the “glycan array binding signal (z-score)” value [25] of the same binder?
The value was 3.46.

And the “glycan array binding signal (z-score)” value [26]?
The value was 9.19.

And the “glycan array binding signal (z-score)” value [27]?
The value was 11.7.

What about the “glycan array binding signal (z-score)” value [28] of the same binder?
The value was 13.2.

What about the “glycan array binding signal (z-score)” value [29] of the same binder?
Its value is 7.17.

What about the “glycan array binding signal (z-score)” value [30] of the same binder?
Its value is 10.9.

And the “glycan array binding signal (z-score)” value [31]?
The value was -0.12.

And the “glycan array binding signal (z-score)” value [32]?
The value was -0.117.

And the “glycan array binding signal (z-score)” value [33]?
The value was 0.313.

What about the “glycan array binding signal (z-score)” value [34] of the same binder?
Its value is -0.118.

And the “glycan array binding signal (z-score)” value [35]?
Its value is -0.117.

What about the “glycan array binding signal (z-score)” value (Neu5Gc(a2-6)GalNAc) of the same binder?
The value was -0.114.
